# Screens from PubChem.
# Sm TGR inh – S. mansoni TGR enzyme inhibition; purified TGR, DTNB reduction, TNB absorbance 405 nm; Potency, µM (top dose mostly 114 µM), inactives show top-dose activity change, negative = inhibition, most hits filed as inhibitors; hit rate 3% among 360,000; also: potency is read from the fitted curve at half-maximal effect; nearly all actives have a fitted effect of over 60% in size
#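 Kinetic colorimetric format: TGR-catalysed, NADPH-driven DTNB reduction monitored via TNB absorbance. Enzyme dispensed at 20 nM; compound exposure 15 min at room temperature before reaction start.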
# Giardia FBPA inh – inhibitors of Giardia lamblia fructose-1,6-bisphosphate aldolase; A8B2U2; purified Giardia FBPA; Potency, µM (doses to about 59.6 µM), for inactives: top-dose activity, negative = inhibition, hits mostly inhibitors; hit rate 0.71% among 290,000; also: potency is read from the fitted curve at half-maximal effect; nearly all actives have a fitted effect of over 55% in size
# Target sequence (A8B2U2 whole entry, looked up): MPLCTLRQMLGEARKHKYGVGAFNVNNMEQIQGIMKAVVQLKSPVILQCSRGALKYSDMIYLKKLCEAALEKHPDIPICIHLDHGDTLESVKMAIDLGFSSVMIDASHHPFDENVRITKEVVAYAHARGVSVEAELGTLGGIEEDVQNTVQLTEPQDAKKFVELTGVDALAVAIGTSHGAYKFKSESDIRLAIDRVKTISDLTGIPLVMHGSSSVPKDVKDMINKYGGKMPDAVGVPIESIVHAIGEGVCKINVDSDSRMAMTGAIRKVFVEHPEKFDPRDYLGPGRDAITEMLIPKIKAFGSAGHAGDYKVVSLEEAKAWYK
#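 40 nM FBPA preincubated 10 min at RT with compound (up to 57.5 uM final), then substrate plus GAPDH/TPI/NAD/arsenate coupling and diaphorase/resazurin added. Fluorescence read after 20 min at RT, 525/598 nm.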
# Pf growth 48h – inhibits P. falciparum growth in the first generation, 48 h. P. falciparum luciferase growth in erythrocytes, 48 h. Potency, µM (top dose mostly 28.7 µM), inactives show at the highest dose activity change, negative = inhibition, most hits filed as inhibitors. hit rate 5.9% among 310,000. AID 504832; also: potency is read from the fitted curve at half-maximal effect
#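 Compounds are pin-transferred into medium, infected erythrocytes (2% hematocrit, 0.1% parasitemia final) are added, and plates sit one parasite generation at 37 C in 5% CO2. Detection reagent is then added and luminescence measured.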
# HCMV inh – human cytomegalovirus inhibition | HFF cells, HCMV-luciferase reporter, 72 h; hits give low values | hit rate 4.5% among 410,000 | activity change, negative = inhibition, % at 57.5 µM | AID 1259415; in the data active = activity change below about -60%; inconclusive = no clear call, values can overlap the other calls; inactive = above about -39%
#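 Inhibition of viral replication was scored as loss of reporter luminescence in HFFs infected with HCMV-luciferase (MOI 1 PFU/cell) for 72 h; compounds tested at 2 doses, normalized to buffer and Salinomycin controls.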
# Pf growth 96h – inhibits malaria parasite growth, 96 h; Potency, µM (titrated, usually from 28.7 µM), inactives show top-dose activity change, negative = inhibition, most hits filed as inhibitors; hit rate 6.9% among 320,000; AID 504834; P. falciparum luciferase reporter growth, 96 h; also: potency is read from the fitted curve at half-maximal effect
#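 Readout is luminescence from an integrated firefly luciferase in P. falciparum. Red cells, 2% hematocrit and 0.05% parasitemia final, were cultured with compound through two parasite generations (96 hours) at 37 C, 5% CO2.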
# * = called active by the depositor; ? = inconclusive; · = not tested or not shown; [ ] = another dose, or the depositor's remark. An excerpt weighted towards active compounds, which were near 14% of everything screened. Unless noted, calls follow the shape of the dose curve; as a rule, active = well fitted curve in the direction sought with a large enough effect; inconclusive = small, poorly fitted or top-dose-only effect, or another doubt; inactive = no such curve, though single readings can be large; an effect the other way counts as inactive or inconclusive. % is scaled to controls: 0 for no effect and ±100 for the full control effect.
SMILES,Sm TGR inh,Giardia FBPA inh,Pf growth 48h,HCMV inh,Pf growth 96h
CCN(CC)S(=O)(=O)c1ccc(C(=O)N2CC(=O)Nc3ccc(F)cc3C2c2ccccc2)cc1 (centres undefined),1.3%,·,·,-10.3,·
COc1ccc(NC(=O)N(C)C[C@@H]2OCCCC[C@@H](C)Oc3ccc(NS(C)(=O)=O)cc3C(=O)N([C@H](C)CO)C[C@@H]2C)cc1,·,·,·,-23.4,·
CC(C)(C)c1csc(NC(=O)c2cccs2)n1,-15.6%,-8.4%,54.8%,-31.0,?
CSCCC(c1nnnn1Cc1ccccc1)N1CCC(n2c(=O)[nH]c3ccccc32)CC1 (centres undefined),·,·,·,-90.0*,·
Cc1cccc(N2CCN(C(=O)CN3C(=O)COc4ccc(S(=O)(=O)N5CCCCCC5)cc43)CC2)c1C,-4.0%,·,·,-73.2*,·
CCCNC(=O)Cn1nc(-c2ccccc2OC)ccc1=O,·,·,·,2.0,·
COc1cc(NC(=O)CCc2nnc3ccc(N4CCOCC4)nn23)cc(OC)c1OC,-20.4%,-4.2%,?,-10.8,7.2%
CCN(C(=O)CSc1nc2ccccc2n1CC(=O)Nc1ccccc1C)c1ccccc1,-5.9%,·,·,6.7,·
c1ccc(C[n+]2cccc(-c3ccccc3)c2)cc1,0.5%,-2.1%,2.08µM*,-72.4*,0.657µM*
CCCCc1c(O)n(-c2ccccc2)[nH]c1=O,·,1.7%,·,·,·
CCN(CC(=O)Nc1c(F)cccc1F)C(=O)C1(c2ccccc2)CC1,-12.9%,·,-0.6%,-3.0,24.0%
Cc1ccc2nc(NC(=O)Cc3cccs3)sc2c1,0.0%,0.4%,·,-37.4,112.7%
Cc1onc(-c2c(Cl)cccc2Cl)c1COC(=O)c1ccc(Cl)cc1,3.2%,-4.5%,?,-12.4,13.1µM*
CC(=O)O[C@H]1C[C@@H](O[C@@H]2[C@H](C)O[C@H](O[C@@H]3[C@H](C)O[C@H](O[C@@H]4CC[C@@]5(C)[C@@H](CC[C@]6(C)[C@]5(C)C[C@H](O)[C@]5(C)[C@@H](C7=CC(=O)OC7)CC[C@@]56O)C4)C[C@@H]3O)C[C@@H]2O)O[C@@H](C)[C@H]1O[C@H]1O[C@@H](CO)[C@@H](O)[C@@H](O)[C@@H]1O,·,4.6%[21.7 µM],·,·,·
Cc1ccccc1C1c2[nH]c3ccccc3c2C[C@H]2C(=O)N(C3CC3)CC(=O)N12 (some centres undefined),0.3%,13.2%,11.7µM*,22.5,3.7µM*
CCOC(=O)/C=C/C(=O)Nc1ccc(S(=O)(=O)N2CCCCCC2)cc1,?,0.5%,-8.9%,65.2,11.7µM*
CN(C)CCn1c2c(c(SCC(=O)Nc3ccc(F)cc3F)nc1=O)CCC2,12.0%,·,·,3.0,·
CN(C)Cc1c(O)ccc2c3c(c(=O)oc12)CCCCC3,-17.4%,-4.2%,?,-34.5,·
Cc1cc(C)cc(NCc2cc(=O)oc3cc(-c4ccccc4)c(O)cc23)c1,-6.9%,-3.8%,4.65µM*,?,2.33µM*
Oc1ccccc1/C=N/Nc1cc(N2CCCC2)nc(N2CCCC2)n1,-2.3%,-28.7%,2.08µM*,-35.4,173.1%
C=C1[C@@H](OC(C)=O)CC[C@]2(C)[C@@H]1C[C@@H]1C[C@H](OC(C)=O)C(C)=C([C@@H](OC(C)=O)[C@@H]2OC(C)=O)C1(C)C,8.5%,-0.6%,6.57µM*,-2.7,7.38µM*
O=C(NC(Cc1c[nH]c2ccccc12)C(=O)O)c1ccc(Br)cc1 (centres undefined),-13.7%,17.7%,41.0%,21.3,78.8%
CCOC(=O)N1CCN(C(=O)c2cccc(N3C(=O)NC4CC3(C)Oc3ccccc34)c2)CC1 (centres undefined),-7.4%,·,-15.4%,-21.4,1.85µM*
COC(=O)CCCC1=CC2=C(c3ccccc3)C(=O)C(C)(OC(=O)C3CCCC3)C(=O)C2=CN1C(CO)CO (centres undefined),39.8µM*,?,29.1%,-16.0,?
CCOC(=O)C(=Cc1ccc(-n2cncn2)cc1)C(=O)OCC,15.8µM*,-0.4%,?,-100.1*,?
SMILES,Sm TGR inh,Giardia FBPA inh,Pf growth 48h,HCMV inh,Pf growth 96h
COc1ccc(-c2cc(NC=O)c3ncc(-c4cc(OC)c(OC)c(OC)c4)n3c2)cc1,·,·,·,-80.7*,·
O=C(O)C1C2C=CC(C2)C1C(=O)Nc1ccc2c(c1)OCCO2 (centres undefined),-2.9%,4.8%,30.7%,·,·
O=C(O)C1CCCCC1C(=O)NCCc1ccc(Cl)cc1 (centres undefined),-3.8%,1.6%,13.9%,14.8,·
COc1ccc(S(=O)(=O)N(CC(=O)N/N=C/c2cccs2)c2ccc(C)cc2)cc1OC,9.0%,7.7%,-9.7%,-21.0,·
CCN(CC(=O)Nc1cccc(S(=O)(=O)N2CCCC2)c1)CC(=O)Nc1ccccc1OC,-6.1%,-1.2%,?,-35.7,9.28µM*
CCc1[nH]c(=O)[nH]c1C(C)S(=O)(=O)c1ccc(C)cc1 (centres undefined),0.282µM*,-2.9%,-12.2%,17.9,15.7%
CC(=O)Nc1ccc(NC(=O)C(C)Sc2n[nH]c(=O)n2Cc2ccccc2)cc1 (centres undefined),1.2%,-0.9%,3.6%,14.1,-2.3%
CC(C)Oc1ccc(/C=N/NC(=O)C(CSCc2ccccc2)NC(=O)c2ccc([N+](=O)[O-])cc2)cc1 (centres undefined),-11.6%,-5.8%,11.7µM*,·,?
CC[C@H]1OC(=O)C[C@@H](O)[C@H](C)[C@@H](O[C@@H]2O[C@H](C)C[C@H](N(C)C)[C@H]2O)[C@@H](CC=O)C[C@@H](C)C(=O)C=C[C@]2(C)O[C@H]2[C@@H]1C,?,-7.1%,4.65µM*,·,0.329µM*
CCn1cc(C(=O)NCc2cccc(F)c2)c(=O)c2cc(F)c(N3CCN(C(=O)c4ccco4)CC3)cc21,-16.4%,3.8%,·,-86.0*,2.08µM*
O=C(CSc1nc2ncccc2[nH]1)c1cccc([N+](=O)[O-])c1,-20.0%,-29.7%,?,-65.6*,?
Cc1ccc(S(=O)(=O)Cc2ccc(C(=O)N3CCN(c4cccc(Cl)c4)CC3)o2)cc1,-4.2%,·,·,?,·
COc1ccc(CNC(=O)c2cccc(N3CCCS3(=O)=O)c2)cc1OC,4.4%,·,·,-84.6*,·
CCn1c(N2CCN(S(=O)(=O)c3ccccc3)CC2)nc2ccccc21,17.0%,-4.3%,0.0%,-25.3,?
CCN(CC(=O)Nc1cc(Cl)ccc1C)C(=O)c1cc(S(=O)(=O)N2CCCCCC2)ccc1OC,-2.9%,·,?,-30.3,?
Cc1ccc2oc(=O)c3cnn(CC(=O)Nc4ccc(Br)cc4C)c3c2c1,-0.3%,·,·,8.2,·
CC(C)CC(=O)/C(=C/c1ccc(N(C)C)cc1)n1cncn1,3.9%,-1.1%,-4.1%,-60.3*,?
CC[n+]1c(/C=C/Nc2ccccc2)sc2ccccc21,-1.8%,-2.0%,?,-16.0,-84.6%
CCCc1nc2ccc(NC(=O)c3cccs3)cc2c(=O)n1Cc1ccc(Cl)cc1,-20.0%,-2.2%,0.465µM*,0.0,2.2%
COCCCN1C(=O)c2ccc(C(=O)NCCc3ccccc3)cc2C1=O,-17.8%,0.7%,37.5%,-25.3,41.2%
Oc1[nH]c2ccccc2c1N=Nc1nc2ccccc2s1,-3.0%,3.1%,·,51.1,297.3%
CCCCC1(CC(=O)OCC)C(=O)N(c2ccccc2)N(c2ccccc2)C1=O,-22.1%,-3.1%,?,-35.5,14.7µM*
CCCCC1(Br)C(=O)N(c2ccccc2)N(c2ccccc2)C1=O,14.1µM*,·,?,?,-22.4%
